Bioassay records deposited in PubChem BioAssay by The Scripps Research Institute Molecular Screening Center.
The list is not random: actives were taken first. Their share in the collection is about 3.5%.
FBW7 activator: activators of human E3 ligase FBW7; AlphaScreen FBW7–phospho-cyclin E peptide binding, activator screen; 650,000 compounds, 0.13% hits; AID 1259310; normalized activity (activation), % at 26.1 µM; Q969H0; in the data active = normalized activity above about 1.9%;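 note: purified mutant Fbw7 with reduced substrate affinity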
MITF inh: blocks human microphthalmia-associated transcription factor | AID 1259374 | 650,000 compounds, 0.91% hits | AlphaScreen MITF homodimerization, bead proximity signal | inhibition, % at 2.6 µM | O75030; in the data active = inhibition above about 50%
TEAD-YAP inh: TEAD-YAP interaction inhibition; 640,000 compounds, 1.4% hits; inhibition, % at 9.12 µM; HEK-TIYL cells, TEAD-Gal4/YAP UAS-luciferase luminescence; in the data active = inhibition above about 32%
GPR151 ag: activates the human receptor GPR151 | 650,000 compounds, 1% hits | Q8TDV0 | activation, % at 11.2 µM | AID 1508602 | PathHunter beta-arrestin GPR151 cells, luminescence; in the data active = activation above about 4.9%
Target sequence (Q8TDV0 whole entry, looked up): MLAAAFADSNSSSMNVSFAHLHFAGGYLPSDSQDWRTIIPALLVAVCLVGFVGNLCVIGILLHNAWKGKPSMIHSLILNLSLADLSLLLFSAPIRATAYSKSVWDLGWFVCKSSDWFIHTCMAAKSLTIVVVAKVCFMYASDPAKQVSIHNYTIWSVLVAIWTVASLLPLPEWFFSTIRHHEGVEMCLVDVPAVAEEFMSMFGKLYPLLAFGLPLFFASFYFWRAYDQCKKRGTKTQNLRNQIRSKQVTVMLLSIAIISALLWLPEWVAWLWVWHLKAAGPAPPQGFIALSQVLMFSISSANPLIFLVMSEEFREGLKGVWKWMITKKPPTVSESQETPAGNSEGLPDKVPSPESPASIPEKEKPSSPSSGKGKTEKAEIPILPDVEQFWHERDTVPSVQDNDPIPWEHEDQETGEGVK
A number is an active result; i = inactive.

SMILES	FBW7 activator	MITF inh	TEAD-YAP inh	GPR151 ag
CC(=O)Nc1cccc(-c2cnc(N3CCN(C(=O)c4ccco4)CC3)c3nccn23)c1	3.2	i	92	i
Cc1cc(C)nc(SCc2ccccc2Cl)n1	2.2	i	i	i
c1cn(-c2ccc(Nc3nccc(Nc4ccc5c(c4)OCO5)n3)cc2)cn1	i	i	36	i
CCOC(=O)c1c(N)sc(C(=O)NC2CCCCC2)c1C	i	i	70	i
Oc1c(C(Nc2ccccc2)c2ccccn2)ccc2cccnc12 (stereo not drawn)	i	94	i	i
CCN(CC)c1ccc(/C=N\NC(=O)c2ccc(O)cc2)cc1	i	i	i	i
O=c1c2cc3c(cc2nc(SCc2cccc(F)c2)n1Cc1ccco1)OCO3	i	i	i	i
COCCCNC(=O)C1CCN(S(=O)(=O)c2ccc(Br)cc2)CC1	i	i	i	i
COC(=O)c1ccc(-c2nc3cc(Cl)c(N)cc3s2)cc1	i	i	47	i
C=CCOC(=O)C1=C(C)NC(=O)NC1c1ccc(OCCC)cc1 (stereo not drawn)	i	i	55	i
Cc1sc(NC(=O)CN(C(=O)c2ccccc2)C2CCCC2)c(C(N)=O)c1C	i	i	41	i
O=C1OC(NC(=O)c2ccccc2)C(Nc2ccccc2O)=C1Cl (stereo not drawn)	i	i	i	i
CCCc1ccc(-c2ccc(C(=O)Oc3ccc(F)cc3)cc2)nc1	i	i	i	i
O=C(N/N=C/c1ccc(O)cc1O)c1cccc(NC(=O)c2ccccc2F)c1	i	i	40.0	i
CC1CCCCC1NC(=O)c1ccc(-n2c(=S)[nH]c3ccccc3c2=O)cc1 (stereo not drawn)	i	i	i	i
CC1(C#CCN2CCCCC2)CCC2C(O1)c1ccccc1OC2(C)C (stereo not drawn)	i	i	i	i
COc1ccccc1-c1nnc2sc(-c3cc4ccccc4o3)nn12	i	i	53.2	i
COc1cccc(C(=O)/C=C/Nc2cccc(O)c2)c1	i	i	97	i
O=C(NCc1cccnc1)c1cn2ccsc2n1	i	i	i	i
FC(F)(F)c1cccc(CNc2nc(Nc3cccnc3)nc3c2ncn3-c2ccccc2)c1	i	i	46.2	i
COc1cccc(/C=N/NC(=O)c2ccc(Cn3nc(C)cc3C)cc2)c1O	i	i	53	i
O=C(O)c1cccc(NC(=O)c2cc3ccccc3o2)c1	i	i	39	i
O=C(CSc1nnc2sc3ccccc3n12)c1cccc2ccccc12	i	i	i	i
Cc1ccccc1-c1nc2cc(NC(=O)c3cc([N+](=O)[O-])ccc3Cl)ccc2o1	i	i	33	i
COc1ccc(-c2c3cc(O)c(=O)cc-3oc3cc(O)c(O)cc23)cc1C	i	109	i	i
SMILES	FBW7 activator	MITF inh	TEAD-YAP inh	GPR151 ag
COc1cc(/C=N/NC(=O)COc2ccc(C)cc2C)ccc1O	1.9	i	i	i
O=C(O)CN1C(=O)C2C3CC(C(Br)C3Br)C2C1=O (stereo not drawn)	i	i	i	i
O=C(Nc1ccc(Br)cc1)c1cnn2ccccc12	i	i	32.3	i
O=C(Cc1ccccc1)NC(N1CCOCC1)C(Cl)(Cl)Cl (stereo not drawn)	i	i	i	i
CC(C)(C)c1ccc(C(=O)Nc2ccccc2C(N)=O)cc1	2.1	i	56.4	i
COc1ccc(-c2nc(N)n(C(=O)c3ccccc3OC)n2)cc1	i	i	40.0	i
CN1CCN(C(=O)CCc2nnc(C3CCCCC3)o2)[C@@H](c2ccccc2)C1	i	i	i	i
CC(=O)Nc1ccc2oc(-c3ccccc3F)nc2c1	i	i	i	i
CC(C)n1c(Nc2ccc(-n3ccnc3)cc2)nc2c(Nc3ccccc3)ncnc21	i	i	49	i
Oc1ccc(Nc2nccn3c(-c4ccc(F)cc4)cnc23)cc1	i	i	53	i
Oc1cccc(-c2cnn3c(NCc4cccs4)ccnc23)c1	i	i	98.7	i
COc1ccc(C(=O)C2CCN(S(=O)(=O)c3ccc(F)cc3)CC2)cc1	i	i	42	i
COCC(=O)N1CCCc2ccc(NS(=O)(=O)c3ccc(C)c(C)c3)cc21	i	i	i	i
c1cncc(CNc2nc(Nc3ccc(-n4ccnc4)cc3)nc3c2ncn3-c2ccsc2)c1	i	i	55.3	i
